hcDAF12 agonist – activates DAF-12 receptor from parasite H. contortus. activation, % at 6.8 µM. actives 1.4% (n = 370,000). HEK293 hcDAF-12 lit1-tk-luc reporter, luminescence; 0% DMSO, 100% Δ7-dafachronic acid;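 active means activation above the mean of all tested compounds plus 3 SD, cut at about 5.5% in these data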;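 further: 100% = response to 3 µM Δ7-dafachronic acid high control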
hgDAF-12 ag – agonists of H. glycines DAF-12 nuclear receptor. HEK293 GAL4-hgDAF12 UAS-luciferase reporter, agonist luminescence; normalized to butyrate control. activation, % at 6.8 µM. actives 1.8% (n = 370,000). AID 687014;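 active means activation above a cutoff set at the mean of all screened compounds plus 3 SD, cut at about 10% in these data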;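 further: 0% = DMSO wells and 100% = sodium butyrate wells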
Wee1 stabilizer – inhibitors of human Wee1 degradation; HeLa Luc-Wee1K328M stability, luciferase luminescence; 100% = proteasome inhibitor MG132 effect; reporter increase, % at 5 µM; actives 1.2% (n = 220,000); AID 1321;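 active means activation above the mean of all tested compounds plus 3 SD, set per screening run, cut at about 8.8% in these data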;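 further: cells exposed to compound for 20 h before luminescence read; 0% = DMSO alone and 100% = MG132 at 30 µM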
DAX1 inh-1 – inhibits human nuclear receptor DAX1 | HEK293 Gal4-DAX1 luciferase reporter, luminescence | inhibition, % at 6.75 µM | actives 0.99% (n = 340,000) | AID 504766;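 active means inhibition above the mean over all tested compounds plus 3 SD, cut at about 4.2% in these data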;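 further: 0% = DAX1-transfected cells with DMSO and 100% = empty-vector control cells with DMSO; inhibition shows as a rise in luminescence from relieved DAX1 repression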
Target sequence (P51843 207-470 limits assumed): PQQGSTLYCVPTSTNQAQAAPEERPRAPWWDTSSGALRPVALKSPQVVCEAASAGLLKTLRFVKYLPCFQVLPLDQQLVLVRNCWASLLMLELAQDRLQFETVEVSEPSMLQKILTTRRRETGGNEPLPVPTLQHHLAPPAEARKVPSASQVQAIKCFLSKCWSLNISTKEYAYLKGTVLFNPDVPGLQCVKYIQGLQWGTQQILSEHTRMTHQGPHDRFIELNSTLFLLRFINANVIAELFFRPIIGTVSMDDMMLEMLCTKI
DAX1 inh-2 – inhibitors of DAX1 repression of SF-1 activated StAR promoter; HEK293T StAR-luciferase reporter, SF-1/DAX-1 repression relief; inhibition, % at 6.8 µM; actives 1.1% (n = 370,000); AID 652010;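 active means inhibition above the mean over all tested compounds plus 3 SD, cut at about 3.6% in these data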;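 further: 0% = DAX-1 cells with DMSO and 100% = cells lacking DAX-1 with DMSO; higher inhibition means more luminescence from relief of DAX-1 repression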
ssDAF12 agonist – activates DAF-12 receptor from parasite S. stercoralis. HEK293 ssDAF-12/GRIP1 lit1-tk-luc reporter, luminescence; % of 3 µM dafachronic acid response. AID 652126. actives 1% (n = 370,000). activation, % at 6.8 µM;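 active means activation above the mean over all tested compounds plus 3 SD, cut at about 0.9% in these data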;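 further: 0% = DMSO-only wells and 100% = 3 µM delta7-dafachronic acid wells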
The depositor's hits bear a star; / = no result shown. Most compounds without a hit are left out; they make up all but 4.6% or so of the library.

SMILES | hcDAF12 agonist | hgDAF-12 ag | Wee1 stabilizer | DAX1 inh-1 | DAX1 inh-2 | ssDAF12 agonist
COc1ccc(S(=O)(=O)Nc2ccc3c(c2)C(=O)N([C@H](C)CO)C[C@H](C)[C@@H](CN(C)Cc2ccncc2)OCCCC[C@@H](C)O3)cc1 | 1.6 | -1.5 | / | 1.2 | -0.1 | -1.3
Cc1cccnc1NC(=S)Nc1ncccc1C | 3.1 | 11.4* | 6.0 | 4.8* | 1.6 | 0.3
CNC(=O)C1CCC(=O)N1Cc1c[nH]c2ccccc12 (centres undefined) | 0.3 | -0.6 | / | / | 0.2 | -0.8
Cc1ccc(NC(=O)c2cncc(Br)c2)cc1S(=O)(=O)N(C)C | 0.9 | 6.7 | 4.1 | 1.3 | 2.8 | 1.4*
Cc1ccc(C(=O)c2cncc(Br)c2)cc1 | -1.4 | 2.1 | -1.7 | 2.1 | 1.2 | -0.9
CCOC(=O)C(C)On1c(-c2ccccc2)nc2ccc([N+](=O)[O-])cc21 (centres undefined) | 0.5 | 11.5* | 0.5 | 3.6 | 1.2 | -0.6
Cn1cc(Br)c(C(=O)N2CCc3ccccc32)n1 | 5.9* | 4.3 | 4.8 | 1.1 | 0.9 | -0.1
COC(=O)[C@]12CCCCC=C1N(Cc1ccco1)C(=O)[C@H](CC(=O)NCCC(C)C)C2 | 0.1 | -2.0 | / | / | 0.7 | -0.3
CSc1ccc(/C=C(\NC(=O)c2ccccc2)C(=O)NCCN2CCOCC2)cc1 | -0.8 | -0.2 | / | 5.2* | -0.1 | -0.6
COc1cc(NC(=O)C2(C)CCCN2C)cc(OC)c1OC (centres undefined) | 1.9 | 1.6 | / | / | 0.7 | -0.9
CCCN(CCC)S(=O)(=O)c1cccc(-c2csc(C)n2)c1 | -1.7 | -1.6 | 2.0 | -0.4 | -0.7 | -1.5
Cc1cc(C(=O)COC(=O)c2n[nH]c3ccccc23)c(C)n1C | 8.1* | 17.1* | 3.9 | 1.6 | 4.5* | 1.2*
Cc1cccc(C)c1OCC(=O)Nc1cccc(C(=O)O)c1 | 3.4 | 10.2 | 3.8 | -2.3 | 3.8* | -0.4
CCOC(=O)N1CCC(N2CC34C=CC(O3)C(C(=O)O)C4C2=O)CC1 (centres undefined) | -2.0 | -0.7 | 0.2 | 4.3* | 0.2 | -0.8
c1cc2c(cc1Nc1nc(-c3ccc4c(c3)OCO4)cs1)OCCO2 | -1.2 | -0.4 | 0.0 | 1.4 | 0.0 | -0.9
O=C(O)c1ccc(-c2noc(-c3ccccc3C(F)(F)F)n2)cc1 | 0.3 | 4.1 | / | 0.4 | 1.1 | -0.5
CC(/C=N/NC(=O)c1nnn(-c2nonc2N)c1C(C)C)=C\c1ccco1 | -2.0 | 0.1 | / | 0.6 | -0.9 | -1.1
Cc1ccc(NC(=O)Cc2ncc(C(F)(F)F)cc2Cl)cc1Cl | 0.7 | 0.2 | 4.5 | -0.3 | -0.1 | -1.6
Cn1cccc1C(=O)N1CCN(S(=O)(=O)c2ccc(F)cc2)CC1 | -2.1 | -0.4 | / | / | -1.1 | -0.3
Cc1ccc(S(=O)(=O)Nc2nc(-c3ccccc3)cs2)cc1 | -1.5 | 0.1 | / | 0.7 | 0.1 | -0.8
COc1ccc(C2=Nn3c(nnc3-c3ccccc3Cl)SC2)cc1OC1CCOC1 (centres undefined) | -1.8 | -1.9 | / | 1.3 | -0.1 | -0.8
COc1ccc(C(C(=O)NCc2ccccc2)N(Cc2cccnc2)C(=O)c2snc(C(N)=O)c2N)cc1OC (centres undefined) | 0.4 | -2.8 | / | 4.3* | -0.1 | -1.4
Nc1ccc2oc(-c3cccc4ccccc34)nc2c1 | -4.0 | -7.5 | 0.9 | -1.0 | -0.6 | -1.3
CCN(CC)C1Oc2cc3c(cc2C(c2cc(OC)c(OC)c(OC)c2)C1C)OCO3 (centres undefined) | -1.9 | -4.6 | / | 2.0 | 3.1 | -0.1
CSc1ncccc1C(=O)Nc1nc2ccc(S(C)(=O)=O)cc2s1 | 0.7 | 5.5 | 8.9* | -0.9 | -1.7 | -0.9
SMILES | hcDAF12 agonist | hgDAF-12 ag | Wee1 stabilizer | DAX1 inh-1 | DAX1 inh-2 | ssDAF12 agonist
O=C(Nc1ccc2c(c1)OCCO2)c1ccccn1 | 2.9 | 5.8 | -3.0 | -5.4 | 4.4* | -0.4
O=C(/C=C/c1ccco1)NC(=S)Nc1ccccn1 | 0.2 | 8.2 | 1.2 | 5.9* | 1.9 | -0.3
CCc1ccccc1NC(=O)c1ccc(OCc2c(C)noc2C)cc1 | -1.8 | -1.8 | / | 0.5 | 0.5 | -0.8
CNc1cc(-c2ccc(C(=O)OC)cc2)ncn1 | 1.0 | 5.0 | / | / | 1.6 | -0.4
COCCNC(=O)C1(C)CCCN(C(=O)c2ccccc2F)C1 (centres undefined) | -0.3 | 1.8 | / | / | -0.4 | -1.2
O=C(NNC(=O)c1ccccc1F)c1cccc(-n2cccc2)c1 | -0.9 | 4.4 | / | 1.4 | 3.7* | -0.9
Cc1n(-c2ccccc2)c2ccc(Cl)cc2[n+]1CCO | -0.8 | 12.4* | 0.1 | 1.3 | -0.1 | -0.8
Cc1oc(-c2ccc(Cl)cc2)nc1CS(=O)CC(=O)NCc1ccco1 (centres undefined) | -1.5 | 10.8* | / | 0.1 | -0.4 | -0.9
Cc1c(NC(=S)N/N=C/c2ccc(Br)cc2)c(=O)n(-c2ccccc2)n1C | -0.5 | -2.2 | -1.5 | 0.3 | -0.1 | -1.1
CC(NCCc1ccc(S(N)(=O)=O)cc1)C(=O)NCCc1ccc(F)cc1 (centres undefined) | -0.7 | -0.8 | / | 5.1* | 0.3 | -0.9
Cc1ccc(N2CCN(C(C(=O)Nc3c(C)cccc3C)c3cccc(F)c3)CC2)cc1 (centres undefined) | 0.0 | 3.6 | / | / | 1.7 | -0.7
COC(=O)C(/C=N/O)NC(=O)c1ccccc1 (centres undefined) | 5.9* | 0.3 | -2.3 | 0.3 | 0.6 | -0.9
O=C(NCCN1CCOCC1)/C(=C/c1ccccc1)NC(=O)c1ccccc1 | -1.6 | 5.0 | / | -0.1 | -0.1 | -1.1
COc1cccc(CNS(=O)(=O)c2ccc3c(c2)CCN3C(=O)C2CC2)c1 | -1.4 | -2.4 | 9.2* | -0.9 | 0.6 | -1.2
COc1ccc(/C(C)=N/NC(=O)Cn2nc([N+](=O)[O-])cc2C)cc1 | -0.1 | 5.0 | 3.5 | 4.5* | 0.0 | -1.6
COc1ccccc1NS(=O)(=O)c1cccc2cccnc12 | 0.9 | -2.0 | -2.3 | 5.4* | -0.4 | -1.6
COc1ccc(-c2nc3ccccc3n2OCC(=O)O)cc1 | 0.7 | 10.6* | 2.6 | 2.7 | 2.0 | 0.3
COc1ccc(C2CC(c3ccccc3)=NN2c2ccc(S(N)(=O)=O)cc2)cc1 (centres undefined) | -0.6 | -4.5 | 1.3 | 0.0 | -0.9 | -0.3
O=C(CN1CCCCCCC1)N/N=C/c1ccc(F)cc1F | -2.3 | 1.0 | 9.6* | 1.1 | -0.1 | -0.3
COc1cc(OC)cc(C(=O)NC2=NCCS2)c1 | -0.5 | 3.3 | -2.9 | -0.5 | -0.3 | -1.2
O=C(Nc1nnc(SCc2ccccn2)s1)C1CC(=O)N(c2ccccc2)C1 (centres undefined) | -1.6 | 2.3 | -2.0 | 6.5* | -0.6 | -1.0
Oc1ccc(Br)cc1-c1cc(-c2ccccc2F)[nH]n1 | 5.8* | 4.9 | 1.9 | 0.2 | 0.5 | 0.4
CCOC(=O)Nc1ccc2c(C)cc(=O)oc2c1 | 2.0 | 10.9* | 1.1 | 0.4 | 1.1 | -0.9

Screening data (PubChem)
